From PubChem BioAssay
Compounds with a hit are over-represented: about 9.3% of the library has one in this group of screens.
Rab9 promoter act – Rab9 promoter activation; actives 2.8% (n = 320,000); Huh7 Rab9 promoter-luciferase reporter, luminescence, 24 h; AID 485297; Potency, µM (highest dose often 9.22 µM), most hits filed as activators; also: nearly all actives have a fitted effect of over 60% in size
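Rab9 promoter-driven luciferase in stably transfected Huh7 cells; 1500 cells/well rested 2 h, exposed to compound in DMSO for 24 h at 37 °C, 5% CO2. Luminescence read 10 min after adding luciferase reagent at ambient temperature.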
SMN2 splice enh – SMN2 splice variant enhancement; HEK293 SMN2-luciferase splicing reporter, luminescence, 30-36 h; Potency, µM (doses to about 46.1 µM), most hits filed as activators; actives 2.8% (n = 210,000); AID 1458; also: nearly all actives have a fitted effect of over 55% in size
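HEK293 cells carry an SMN2 minigene-luciferase reporter in which exon 7 inclusion puts luciferase in frame. Cells were seeded at 2000 cells/well, attached for 10-12 hours, then exposed to compounds for 30-36 hours at 37C before ONE-Glo luminescence.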
ELG1 repair inh – blocks ELG1-dependent DNA repair in HEK293T cells | AID 504467 | actives 2.3% (n = 330,000) | HEK293T ELG1-luciferase reporter, luminescence, 16 h; DNA damage induced by 5-fluorouridine | Potency, µM (doses to about 46.1 µM), most hits filed as inhibitors; also: nearly all actives have a fitted effect of over 55% in size
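Step one: seed 2,000 cells per well. Step two: pin-transfer compound or DMSO alongside 5-fluorouridine. Step three: incubate 16 hr, 37 °C, 5% CO2. Step four: add ONE-Glo, wait 30 min, read luminescence.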
NPC1 prom act – activates the NPC1 promoter; Huh7 NPC1 promoter luciferase reporter, 24 h; Potency, µM (highest dose often 9.22 µM), most hits filed as activators; actives 2.4% (n = 320,000); AID 485313; also: nearly all actives have a fitted effect of over 60% in size
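Luminescence from an NPC1 promoter-driven luciferase reporter in stably transfected Huh7 cells was measured after 24 h compound treatment at 37 °C, followed by 10 min ambient incubation with luciferase detection reagent.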
FLuc counter – counter-screen for miR-21 project: firefly luciferase inhibitors or activators; AID 588342; Potency, µM (highest dose often 57.5 µM), usual class: inhibitors; purified FLuc, Km substrates, luminescence inhibition; P08659; actives 6.9% (n = 360,000); also: nearly all actives have a fitted effect of over 55% in size
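Purified P. pyralis luciferase, 10 nM final, with Km-level 10 uM D-luciferin and 10 uM ATP in 50 mM Tris acetate pH 7.5, 10 mM Mg acetate, 0.01% Tween-20, 0.05% BSA; 6-point qHTS titration about 60 µM downward; luminescence read.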
ELG1 genotox – inducers of genotoxicity in HEK293T ELG1-luciferase cells; HEK293T ELG1-luciferase reporter, luminescence, 16 h; Potency, µM (series often up to 46 µM), hits mostly activators; actives 1.3% (n = 330,000); AID 504466; also: nearly all actives have a fitted effect of over 60% in size
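Reporter readout depends on ELG1 protein level, which increases with genetic stress. After 16 hr compound exposure at 37 °C, luciferase activity was quantified using ONE-Glo.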
ELG1 FLuc counter – luciferase inhibition in cell-free luciferin readout for ELG1 hits. Potency, µM (titrated, usually from 46.1 µM), usual class: inhibitors. shares compounds with ELG1 repair inh. cell-free firefly luciferase luminescence counter-screen, ViewLux. actives 3% (n = 350)
ELG1 Luc conf – inhibits ELG1-dependent DNA repair in HEK293T cells, confirmed; Potency, µM (titrated, usually from 46.1 µM), usual class: inhibitors; actives 68% (n = 670); HEK293T ELG1-luciferase levels, luminescence; cells co-treated with 5-fluorouridine; shares compounds with ELG1 repair inh; also: nearly all actives have a fitted effect of over 55% in size
Target sequence (Q96QE3 whole entry, looked up): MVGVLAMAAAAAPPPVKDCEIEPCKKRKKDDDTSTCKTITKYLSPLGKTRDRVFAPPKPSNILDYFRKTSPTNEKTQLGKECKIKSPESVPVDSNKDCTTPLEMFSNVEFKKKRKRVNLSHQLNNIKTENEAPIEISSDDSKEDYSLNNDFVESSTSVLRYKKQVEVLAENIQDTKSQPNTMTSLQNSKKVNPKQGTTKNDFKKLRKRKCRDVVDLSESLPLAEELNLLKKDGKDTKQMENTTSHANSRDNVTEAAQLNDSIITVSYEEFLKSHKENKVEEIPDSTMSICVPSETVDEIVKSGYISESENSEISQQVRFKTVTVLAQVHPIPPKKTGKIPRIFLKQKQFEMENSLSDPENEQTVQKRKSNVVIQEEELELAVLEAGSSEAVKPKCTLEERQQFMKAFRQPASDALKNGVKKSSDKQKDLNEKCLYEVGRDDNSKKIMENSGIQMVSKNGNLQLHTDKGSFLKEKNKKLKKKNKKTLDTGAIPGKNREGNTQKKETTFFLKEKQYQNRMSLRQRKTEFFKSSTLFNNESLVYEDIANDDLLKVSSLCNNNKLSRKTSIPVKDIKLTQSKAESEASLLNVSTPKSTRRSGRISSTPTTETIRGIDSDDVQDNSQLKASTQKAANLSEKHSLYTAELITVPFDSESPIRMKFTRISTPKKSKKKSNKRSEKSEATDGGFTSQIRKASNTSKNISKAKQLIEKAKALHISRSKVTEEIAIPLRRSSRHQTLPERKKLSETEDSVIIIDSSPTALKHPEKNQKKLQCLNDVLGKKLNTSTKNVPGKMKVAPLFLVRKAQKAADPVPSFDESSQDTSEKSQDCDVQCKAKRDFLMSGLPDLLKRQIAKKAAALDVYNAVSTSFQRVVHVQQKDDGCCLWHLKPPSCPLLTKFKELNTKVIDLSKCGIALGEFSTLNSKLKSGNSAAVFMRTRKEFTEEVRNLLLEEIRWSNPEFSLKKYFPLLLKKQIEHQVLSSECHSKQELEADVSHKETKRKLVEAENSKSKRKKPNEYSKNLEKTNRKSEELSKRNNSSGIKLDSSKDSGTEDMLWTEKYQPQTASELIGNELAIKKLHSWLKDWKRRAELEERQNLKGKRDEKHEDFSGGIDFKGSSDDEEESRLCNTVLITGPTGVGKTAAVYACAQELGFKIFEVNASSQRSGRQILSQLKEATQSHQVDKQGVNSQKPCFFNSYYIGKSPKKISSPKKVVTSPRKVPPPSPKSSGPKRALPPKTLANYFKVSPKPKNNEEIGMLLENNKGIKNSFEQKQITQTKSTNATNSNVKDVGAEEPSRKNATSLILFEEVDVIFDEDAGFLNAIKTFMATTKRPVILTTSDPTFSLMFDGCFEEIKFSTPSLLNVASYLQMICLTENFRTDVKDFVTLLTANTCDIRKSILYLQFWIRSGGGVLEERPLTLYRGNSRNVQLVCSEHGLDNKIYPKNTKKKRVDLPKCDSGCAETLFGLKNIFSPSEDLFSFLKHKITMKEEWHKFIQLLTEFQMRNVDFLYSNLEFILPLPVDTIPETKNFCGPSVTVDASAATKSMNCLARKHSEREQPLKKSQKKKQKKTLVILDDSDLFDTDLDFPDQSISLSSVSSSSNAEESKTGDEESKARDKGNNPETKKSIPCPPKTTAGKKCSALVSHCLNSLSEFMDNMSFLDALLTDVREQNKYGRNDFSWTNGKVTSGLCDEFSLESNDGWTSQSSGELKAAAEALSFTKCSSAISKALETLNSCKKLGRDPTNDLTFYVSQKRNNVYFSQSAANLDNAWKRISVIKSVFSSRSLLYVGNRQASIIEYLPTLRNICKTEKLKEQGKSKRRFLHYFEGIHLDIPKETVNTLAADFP
ELG1 MMS Luc – MMS-stimulated human ELG1 repair inhibition, confirmed; shares compounds with ELG1 repair inh; HEK293T luciferase-tagged ELG1 level, MMS stimulated; AID 624249; actives 53% (n = 670); Potency, µM (highest dose often 46.1 µM), usual class: inhibitors; also: nearly all actives have a fitted effect of over 60% in size
ELG1 5-FU – confirmation of ELG1 repair inhibitors: viability with 5FU; 670 tested, under 10 active; cell viability with 5-FU, ELG1-dependent repair; shares compounds with ELG1 repair inh; Potency, µM (series often up to 46.1 µM), most hits filed as cytotoxic;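 also: ELG1-luc HEK293T cells cotreated with 5-fluorouridine at 10 µM final; viability measured 16 h after compound addition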
ELG1 MMS cell – confirmation of ELG1 repair inhibitors: viability with MMS; AID 624251; shares compounds with ELG1 repair inh; Cell viability with MMS, ELG1-dependent DNA repair; actives 33% (n = 670); Potency, µM (series often up to 46.1 µM), actives largely listed as cytotoxic;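 also: ELG1-luc HEK293T cells co-treated with 10 µM MMS; viability read 16 h after compound addition; nearly all actives have a fitted effect of over 60% in size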
ELG1 unstim viab – counter-screen for ELG1 repair inhibitors: unstimulated cell viability. shares compounds with ELG1 repair inh. cell viability counter-screen, unstimulated, luminescence. Potency, µM (series often up to 45.9 µM), usual class: cytotoxic. actives 8% (n = 900);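 also: compound exposure lasted 16 hours before reading; nearly all actives have a fitted effect of over 55% in size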
FLuc enzyme – firefly luciferase inhibition counter-screen; shares compounds with ELG1 repair inh; purified firefly luciferase, luminescence counter-screen; Potency, µM (doses to about 57.5 µM), usual class: inhibitors; actives 10% (n = 350); AID 624253
Numbers stand for hits. Calls follow the shape of the dose curve; as a rule, active = well fitted curve in the direction sought with a large enough effect; inconclusive = small, poorly fitted or top-dose-only effect, or another doubt; inactive = no such curve, though single readings can be large; an effect the other way counts as inactive or inconclusive.

`CCn1cnc2c1c(=O)n(CC(=O)NN)c(=O)n2Cc1ccccc1` gave Rab9 promoter act inactive, ELG1 repair inh inactive, NPC1 prom act inactive, FLuc counter inactive and ELG1 genotox inactive.
For Cc1cc(C)cc(NC(=O)c2cn3c4c(ccc(Cl)c4c2=O)OC(C)C3)c1 (stereo unspecified) the results were FLuc counter inactive.
Fc1ccccc1CNc1ncnc2sccc12 was read as Rab9 promoter act inactive, ELG1 repair inh 2.9µM, NPC1 prom act inactive, FLuc counter inactive, ELG1 genotox inactive, ELG1 Luc conf inconclusive, ELG1 MMS Luc 4.4µM, ELG1 5-FU inactive, ELG1 MMS cell 3.1µM and ELG1 unstim viab inconclusive.
For COc1ccc(NC(=O)c2cccc([N+](=O)[O-])c2)cc1 the results were Rab9 promoter act inconclusive, SMN2 splice enh inactive, ELG1 repair inh inconclusive, NPC1 prom act inconclusive, FLuc counter inconclusive and ELG1 genotox inconclusive.
CCOc1ccc(NC(=O)CN(C)C(=O)C2CCN(c3ncnc4sc(C)c(C)c34)CC2)cc1OCC was read as Rab9 promoter act inactive, ELG1 repair inh 15µM, NPC1 prom act inactive, FLuc counter inactive, ELG1 genotox inactive, ELG1 FLuc counter inconclusive, ELG1 Luc conf 16µM, ELG1 MMS Luc 25µM, ELG1 5-FU inconclusive, ELG1 MMS cell inconclusive, ELG1 unstim viab inactive and FLuc enzyme inactive.
Screening CCCCN(C(=O)CCSc1ccc(F)cc1)c1c(N)n(Cc2ccccc2)c(=O)[nH]c1=O returned Rab9 promoter act inactive, ELG1 repair inh inactive, NPC1 prom act inactive, FLuc counter inactive and ELG1 genotox inactive.
Nc1ccc2nc(SCC(=O)N3CCN(c4ccccc4)CC3)sc2c1 was read as Rab9 promoter act inactive, ELG1 repair inh 2.59µM, NPC1 prom act inactive, FLuc counter inactive, ELG1 genotox inactive, ELG1 Luc conf inconclusive, ELG1 MMS Luc 7.91µM, ELG1 5-FU inactive, ELG1 MMS cell 7.05µM and ELG1 unstim viab inconclusive.
Cc1cc(N2CCN(c3nc(-c4ccccc4)cs3)CC2)c2ccccc2n1 was read as Rab9 promoter act inactive, SMN2 splice enh inactive, ELG1 repair inh inconclusive, NPC1 prom act inactive, FLuc counter inactive and ELG1 genotox inactive.
Screening COc1cc(C(=O)OC2CSCC2NC(=O)c2ccccc2)cc(OC)c1OC (stereo unspecified) returned Rab9 promoter act inactive, ELG1 repair inh 4.1µM, NPC1 prom act inactive, FLuc counter inactive, ELG1 genotox inactive, ELG1 Luc conf 10µM, ELG1 MMS Luc inactive, ELG1 5-FU inconclusive, ELG1 MMS cell inconclusive and ELG1 unstim viab inconclusive.
Screening CCSc1nncn1/N=C/c1ccc(OC)c(OC)c1 returned Rab9 promoter act inactive, SMN2 splice enh inconclusive, ELG1 repair inh inconclusive, NPC1 prom act inactive, FLuc counter inconclusive and ELG1 genotox inconclusive.
For CC(C)C(=O)N1CCC2(CC1)Oc1ccc(Cl)cc1C(=O)C21CC(c2ccc(Cl)cc2)=NO1 (stereo unspecified) the results were Rab9 promoter act inactive, ELG1 repair inh 2.6µM, NPC1 prom act inactive, FLuc counter inactive, ELG1 genotox inactive, ELG1 Luc conf 10µM, ELG1 MMS Luc inactive, ELG1 5-FU inconclusive, ELG1 MMS cell inactive and ELG1 unstim viab inconclusive.
`O=C(Nc1nc(-c2ccc3c(c2)OCCO3)cs1)c1ccc(S(=O)(=O)N2CCCCC2)cc1` gave Rab9 promoter act inactive, SMN2 splice enh inactive, ELG1 repair inh 4.1µM, NPC1 prom act inactive, FLuc counter inactive, ELG1 genotox inactive, ELG1 Luc conf inconclusive, ELG1 MMS Luc 2.8µM, ELG1 5-FU inactive, ELG1 MMS cell 3.5µM and ELG1 unstim viab inactive.
CN(C)S(=O)(=O)c1ccc(NC(=S)NC(=O)c2cccs2)cc1 was read as Rab9 promoter act inactive, ELG1 repair inh inactive, NPC1 prom act inactive, FLuc counter inconclusive and ELG1 genotox inactive.
Screening COc1ccc(NC(=O)/C(C#N)=C/c2cc(C)n(-c3ccc(N4CCOCC4)c([N+](=O)[O-])c3)c2C)cc1 returned Rab9 promoter act inactive, SMN2 splice enh inactive, ELG1 repair inh 2.9µM, NPC1 prom act inactive, FLuc counter inactive, ELG1 genotox inactive, ELG1 Luc conf 4.4µM, ELG1 MMS Luc 4µM, ELG1 5-FU inactive, ELG1 MMS cell inconclusive and ELG1 unstim viab inconclusive.
For Cn1c(=O)c(=O)n(C)c2cc(N3CCCC3)c(NC(=O)c3ccccc3Cl)cc21 the results were SMN2 splice enh inactive and FLuc counter inactive.
`CC(=O)Oc1ccc(-c2nc(-c3ccccc3)no2)cc1` gave ELG1 unstim viab inconclusive.
Screening COc1ccc(Nc2nc(N)nc(CSc3nc4cc(OC)ccc4s3)n2)cc1 returned SMN2 splice enh inactive and FLuc counter inconclusive.
Screening COC1=C(N)C(=O)c2nc(-c3nc(C(=O)O)c(C)c(-c4ccc(OC)c(OC)c4O)c3N)ccc2C1=O returned Rab9 promoter act inactive, SMN2 splice enh inactive, ELG1 repair inh 0.82µM, NPC1 prom act inactive, FLuc counter inactive, ELG1 genotox inactive, ELG1 FLuc counter 2.5µM, ELG1 Luc conf 1.12µM, ELG1 MMS Luc 0.0397µM, ELG1 5-FU 2.23µM, ELG1 MMS cell 0.0561µM, ELG1 unstim viab 1.12µM and FLuc enzyme inactive.
